The values that follow come from PubChem BioAssay (NCI).

The panel holds about 83,000 compounds, 20% with a hit somewhere; the sample as a whole holds those more often.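 Note: values are percent growth. 100 is the growth of untreated cells, values between 100 and 0 indicate rising inhibition; between -100 and 0 indicates cell death.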 Values without a mark were called inactive. Calls of active or inactive are those of the source. Rule for the calls: active = growth percent below 10; inactive = the rest.

Among the test systems are DU-145 prostate; K-562 leukemia; MALME-3M melanoma; MDA-MB-231 breast; RXF 393 renal; SF-268 CNS; SF-295 CNS; SF-539 CNS; UACC-257 melanoma; HCT-15 colon; HT29 colon; SNB-75 CNS; SNB-19 CNS; U251 CNS; PC-3 prostate; SK-MEL-5 melanoma; UACC-62 melanoma; LOX IMVI melanoma; SK-MEL-28 melanoma.
Holding throughout (assay): NCI-60 one-dose screen, 48 h (100 = growth as untreated, 0 = no growth, -100 = all killed)
What all share (conditions): 10 µM unless noted

Regarding `CCCn1nc(C(=O)N(C)Cc2ccccc2)c2c1CCC(N1CCc3ccccc31)C2` (configuration not stated), the growth in the assay on DU-145 prostate is 109%; with K-562 leukemia, 86.7%; in the assay with MALME-3M melanoma, 112%; in the assay with MDA-MB-231 breast, 108%; in the assay with RXF 393 renal, 90.3%; in the assay with SF-268 CNS, 96.4%. The growth in the assay with SF-295 CNS was 92.1%; with SF-539 CNS it was 104%; in the assay with UACC-257 melanoma, 109%; in the assay with HCT-15 colon, 96.3%; in the assay on HT29 colon it was 102%; in the assay with SNB-75 CNS it was 100%. The growth in the assay with SNB-19 CNS is 90.2%; in the assay on U251 CNS, 96.9%; in the assay on PC-3 prostate it was 77.2%; with SK-MEL-5 melanoma it was 99.7%; in the assay with UACC-62 melanoma, 85.2%; in the assay on LOX IMVI melanoma, 100%. Also, in the assay on SK-MEL-28 melanoma, the growth is 106%.

As for `CCOC(=O)C(=Cc1ccc(-c2ccccc2)cc1)C(=O)OCC`, the growth is 36.6% in the assay with DU-145 prostate; 20% in the assay with K-562 leukemia; 70.6% in the assay with MALME-3M melanoma; 53.3% with MDA-MB-231 breast; 43% with RXF 393 renal; 37.5% with SF-268 CNS. In addition, the growth was 52.5% in the assay on SF-295 CNS; 21.4% in the assay with SF-539 CNS; 44.4% with UACC-257 melanoma; 13.3% with HCT-15 colon; 4.16% (active) in the assay with HT29 colon; 38% with SNB-75 CNS. In addition, the growth with SNB-19 CNS is 54.9%; in the assay on U251 CNS it was 21.3%; in the assay on PC-3 prostate, 31.8%; in the assay with SK-MEL-5 melanoma, 54.8%; with UACC-62 melanoma, 35.4%; in the assay on LOX IMVI melanoma, -56.6% (active). In addition, the growth with SK-MEL-28 melanoma was 31.1%.

With `CNC(=O)c1ccccc1Nc1nc(Nc2cc(OC)c(OC)c(OC)c2)ncc1Br`, the growth in the assay on DU-145 prostate was 9.08% (active); in the assay on K-562 leukemia, 8.02% (active); with MALME-3M melanoma, -39.5% (active); with MDA-MB-231 breast, -3.87% (active); in the assay with RXF 393 renal, -64.8% (active); in the assay with SF-268 CNS, -32.7% (active). The growth was -6.65% (active) with SF-295 CNS; -79.2% (active) with SF-539 CNS; -30.9% (active) in the assay on UACC-257 melanoma; 3.34% (active) in the assay on HCT-15 colon; -0.259% (active) in the assay with HT29 colon; -55% (active) in the assay on SNB-75 CNS. The growth in the assay with SNB-19 CNS is 6.35% (active); with U251 CNS, -9.93% (active); with PC-3 prostate it was 61.4%; in the assay on SK-MEL-5 melanoma it was -22.3% (active); in the assay on UACC-62 melanoma, -69.6% (active); with LOX IMVI melanoma it was -60.3% (active). Moreover, in the assay with SK-MEL-28 melanoma, the growth is -13.6% (active).

On to `COc1ccc(-c2nn(-c3ccccc3)cc2/C=C/C(=O)NNC(=O)Nc2ccc(C)cc2)cc1`, for which the growth in the assay with DU-145 prostate was 108%; in the assay with K-562 leukemia it was 78.3%; in the assay on MALME-3M melanoma, 91.8%; in the assay with MDA-MB-231 breast, 83.5%; with RXF 393 renal, 109%; in the assay on SF-268 CNS it was 102%. Moreover, the growth was 99% with SF-295 CNS; 101% with SF-539 CNS; 95.7% with UACC-257 melanoma; 97.1% in the assay on HCT-15 colon; 101% in the assay on HT29 colon; 96.5% with SNB-75 CNS. In addition, the growth with SNB-19 CNS was 88.5%; in the assay with U251 CNS, 94.3%; in the assay with PC-3 prostate, 89.6%; in the assay with SK-MEL-5 melanoma it was 96.5%; in the assay with UACC-62 melanoma, 89.3%; with LOX IMVI melanoma, 97.6%. Further, the growth in the assay on SK-MEL-28 melanoma was 115%.

As to `CCN1C(=O)N(CC)C2C1NN=c1s/c(=C3\C(=O)N(CC(C)C)c4ccccc43)c(=O)n12` (configuration not stated), the growth in the assay with DU-145 prostate was 10.4%; in the assay with K-562 leukemia, 10.5%; in the assay with MALME-3M melanoma it was 59.6%; with MDA-MB-231 breast, 12.3%; in the assay on RXF 393 renal, 21.9%; in the assay on SF-268 CNS it was 54.9%. Moreover, the growth is 6.8% (active) with SF-295 CNS; -23.5% (active) in the assay with SF-539 CNS; 65.5% in the assay with UACC-257 melanoma; 12.5% in the assay with HCT-15 colon; 2.25% (active) in the assay with HT29 colon; 14.9% with SNB-75 CNS. Besides, the growth with SNB-19 CNS was 28%; in the assay on U251 CNS, 12.1%; in the assay with PC-3 prostate, 27.7%; in the assay with SK-MEL-5 melanoma, 14.9%; in the assay on UACC-62 melanoma, 27.7%; with LOX IMVI melanoma, 24.7%. Moreover, the growth in the assay with SK-MEL-28 melanoma was 51%.

As for `Cc1ncc(C(=O)Nc2ccc(CN3CCN(C)CC3)c(C(F)(F)F)c2)cc1C#Cc1cnc(N)c2ncccc12`, the growth with DU-145 prostate was 34%; with K-562 leukemia it was -59.5% (active); in the assay with MALME-3M melanoma it was -79% (active); in the assay with MDA-MB-231 breast it was -78.9% (active); in the assay on RXF 393 renal, -18.9% (active); with SF-268 CNS, 29.8%. Also, the growth with SF-295 CNS was 48.8%; in the assay with SF-539 CNS it was 29.8%; in the assay on UACC-257 melanoma, 30.6%; in the assay with HCT-15 colon, 20%; with HT29 colon it was -13.8% (active); in the assay with SNB-75 CNS it was 50.9%. Further, the growth with SNB-19 CNS was 81%; in the assay on U251 CNS, 45.7%; in the assay with PC-3 prostate it was 5.19% (active); in the assay on SK-MEL-5 melanoma, -59.3% (active); in the assay with UACC-62 melanoma, 7.13% (active); in the assay on LOX IMVI melanoma, -3.58% (active). For the same molecule, the growth in the assay with SK-MEL-28 melanoma is -77.4% (active).

Regarding `CC1=C(C(=O)Nc2ccccc2)C(c2ccc3c(c2)OCO3)NC(=S)N1` (configuration not stated), the growth in the assay with DU-145 prostate was 111%; in the assay with K-562 leukemia, 118%; in the assay on MALME-3M melanoma it was 100%; in the assay on MDA-MB-231 breast, 106%; in the assay with RXF 393 renal, 129%; in the assay on SF-268 CNS, 106%. The growth was 105% in the assay with SF-295 CNS; 102% in the assay on SF-539 CNS; 107% with UACC-257 melanoma; 101% with HCT-15 colon; 109% in the assay on HT29 colon; 107% with SNB-75 CNS. Besides, the growth with SNB-19 CNS is 96.2%; in the assay with U251 CNS it was 104%; in the assay on PC-3 prostate, 95.3%; in the assay on SK-MEL-5 melanoma, 102%; with UACC-62 melanoma it was 97.5%; in the assay on LOX IMVI melanoma it was 96.2%. Further, the growth in the assay on SK-MEL-28 melanoma is 112%.

Regarding `COc1cnc2c(c1)C(=O)c1c-2n(CCCCl)c(=O)c2ccncc12`, the growth was 76% in the assay on DU-145 prostate; 38.7% with K-562 leukemia; 103% in the assay with MALME-3M melanoma; 81.4% with MDA-MB-231 breast; 81% in the assay on RXF 393 renal; 57.6% with SF-268 CNS. Also, the growth with SF-295 CNS was 36.6%; in the assay with SF-539 CNS it was 56.1%; in the assay on UACC-257 melanoma, 70%; with HCT-15 colon, 75.5%; in the assay on HT29 colon, 49.5%; with SNB-75 CNS, 55.6%. In addition, the growth in the assay with SNB-19 CNS is 55.4%; with U251 CNS, 33.6%; in the assay on PC-3 prostate it was 54%; in the assay on SK-MEL-5 melanoma, 34.3%; in the assay with UACC-62 melanoma it was 23.7%; with LOX IMVI melanoma, 33.8%. The growth in the assay on SK-MEL-28 melanoma is 99.3%.
